# FBPA Giardia inh = inhibitors of Giardia lamblia fructose-1,6-bisphosphate aldolase. A8B2U2. purified Giardia FBPA. Potency, µM (titrated, usually from 59.6 µM), inactives show at the highest dose activity, negative = inhibition, usual class: inhibitors. 290,000 tested, 0.71% active. AID 2451; also: potency is read from the fitted curve at half-maximal effect; % is scaled to controls: 0 for no effect and ±100 for the full control effect; nearly all actives have a fitted effect of over 55% in size
# Target sequence (A8B2U2 whole entry, looked up): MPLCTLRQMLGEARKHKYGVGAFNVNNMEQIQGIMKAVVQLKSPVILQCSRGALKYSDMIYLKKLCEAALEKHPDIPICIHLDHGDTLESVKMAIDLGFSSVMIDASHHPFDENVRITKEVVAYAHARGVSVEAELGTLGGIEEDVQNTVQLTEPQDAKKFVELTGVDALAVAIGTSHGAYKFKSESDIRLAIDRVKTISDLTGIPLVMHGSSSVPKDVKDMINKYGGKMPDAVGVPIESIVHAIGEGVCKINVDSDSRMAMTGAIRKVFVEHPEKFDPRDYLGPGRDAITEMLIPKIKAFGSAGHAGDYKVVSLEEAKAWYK
#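 Giardia FBPA (40 nM reagent) was preincubated 10 min at RT with compound (up to 57.5 uM final), then substrate plus GAPDH/TPI/NAD/arsenate coupling system with diaphorase/resazurin was added; resorufin fluorescence (525/598 nm) was read after 20 min.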
# NS1 function inh = influenza NS1 inhibition. Potency, µM (titrated, usually from 46.1 µM), without a hit: top-dose activity, positive = more growth. 270,000 tested, 0.4% active. AID 2326; calls by dose curve; also: potency is read from the fitted curve at half-maximal effect; actives are rising curves; nearly all actives have a fitted effect of over 50% in size
#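 OD600 was taken as the measure of yeast growth restored by compound in an NS1-expressing S. cerevisiae strain. Cells had been washed out of glucose medium and diluted 1:100 into galactose -URA medium, pH 6.0.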
# Pf growth 48h = P. falciparum growth inhibition at 48 hours (one generation); P. falciparum luciferase growth in erythrocytes, 48 h; Potency, µM (titrated, usually from 28.7 µM), for the others: at the highest dose activity change, negative = inhibition, actives largely listed as inhibitors; 310,000 tested, 5.9% active; also: potency is read from the fitted curve at half-maximal effect; % is scaled to controls: 0 for no effect and ±100 for the full control effect
#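 Luminescence readout; reporter = integrated firefly luciferase in P. falciparum. RBC culture at 2% hematocrit, 0.1% parasitemia final, 37 C/5% CO2; decreased signal taken as growth inhibition.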
# Pf growth 96h = P. falciparum growth inhibition at 96 hours; P. falciparum luciferase reporter growth, 96 h; Potency, µM (top dose mostly 28.7 µM), for the others: at the top dose activity change, negative = inhibition, hits mostly inhibitors; 320,000 tested, 6.9% active; also: potency is read from the fitted curve at half-maximal effect; % is scaled to controls: 0 for no effect and ±100 for the full control effect
#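 96 h incubation, 37 C, 5% CO2, of luciferase-reporter P. falciparum-infected RBCs (2% hematocrit, 0.05% parasitemia final) with test compounds; endpoint luminescence.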
# Cycloheximide cs = counter-screen for Shiga toxin inhibitors: cycloheximide protein synthesis inhibition; 300,000 tested, 12% active; max response, %; cell reporter, cycloheximide protein synthesis inhibition counterscreen; in the data active = max response mostly above about 13%, no sharp cut-off; inactive = mostly below about 14%; also: read at 38.3 µM for the half of the compounds with a filed dose; 0% is about no effect
# Shiga toxin inh = inhibitors of Shiga toxin in Vero cells; Vero cells, Shiga toxin protein synthesis inhibition reporter; inhibition, % at 38.7 µM; 290,000 tested, 9.2% active; in the data active = inhibition mostly above about 28%, no sharp cut-off; inactive = mostly below about 43%; also: 0% is about no effect
# Starred values were filed as active, the others as inactive; ? = inconclusive; · = no result shown; [ ] = dose if it differs, or a comment. Compounds with a hit are over-represented: about 21% of the library has one in this group of screens. Unless noted, calls follow the shape of the dose curve; as a rule, active = well fitted curve in the direction sought with a large enough effect; inconclusive = small, poorly fitted or top-dose-only effect, or another doubt; inactive = no such curve, though single readings can be large; an effect the other way counts as inactive or inconclusive.
SMILES,FBPA Giardia inh,NS1 function inh,Pf growth 48h,Pf growth 96h,Cycloheximide cs,Shiga toxin inh
Cc1cc(N2CCCC2=O)cc(C)c1CN1C(=O)c2ccccc2C1=O,-5.1%,2.0%,18.0%,·,26.9*,14.8
COC(=O)c1cn(CCC#N)nc1-c1ccc2ccccc2c1,15.2%,-9.8%,15.9%,?,-1.1,-10.0
O=C(c1ccncc1)N1CCC2(CCCN(c3ccccc3)C2)CC1,-7.0%,·,·,·,·,·
CC(C)c1ccc(-c2nnn(CCC#N)n2)cc1,3.6%,-2.1%,56.4%,32.2%,26.7*,72.2*
Clc1ccc(Cl)c(Nc2ccnc(SCc3ccccc3)n2)c1,·,-12.4%,·,·,·,·
O=[N+]([O-])c1ccc(OCc2n[nH]c(=S)n2-c2ccccc2)cc1,26.1%,18.7%,2.5%,-18.1%,-3.8,-11.6
CCOCCCNC(=O)CN1C(=O)c2ccccc2Sc2ncccc21,14.2%,0.1%,5.6%,-21.9%,-12.1,-6.6
O=C(CC12CC3CC(CC(C3)C1)C2)N1CCN(S(=O)(=O)c2cccs2)CC1,-24.0%,8.1%,?,13.1µM*,3.6,-6.7
CCc1cc2cc(C)cc(C)c2nc1SCC(=O)N1CCN(C(=O)c2ccco2)CC1,5.5%,-78.8%,-24.4%,8.28µM*,1.4,-12.7
COc1ccc(CNC(=O)C[C@H]2C(=O)N(Cc3ccc(OC)cc3)C[C@@H]2Cc2ccccc2)cc1,-1.2%,-30.2%,?,?,1.0,-5.5
Cc1cc(C(=O)N/N=C/c2cccn2C)no1,-0.9%,-1.7%,20.3%,-9.1%,9.5,17.9*
COc1cccc(C2=Nn3c(nnc3-c3cccc(OC)c3OC)SC2)c1,1.9%,·,·,·,0.8,-4.0
Cc1[nH]n(-c2ccccc2)c(=O)c1-c1ccc(Cl)cc1,-9.2%,-52.0%,·,2.08µM*,11.8,10.4
Fc1ccc(Cn2cccc2C2=NC(c3ccccc3)CO2)cc1 (configuration not stated),0.3%,·,8.4%,?,68.7*,74.9*
CN1CCN(C(CNC(=O)C(=O)Nc2ccc3c(c2)OCO3)c2ccc(F)cc2)CC1 (configuration not stated),·,·,8.7%,?,·,·
COc1ccc(-c2nnc(SCC(=O)N3CCCCC3)o2)c(OC)c1,0.8%,-0.4%,12.3%,?,30.4*,25.1
Oc1ccccc1/C=N/Nc1ncc(Br)cn1,-5.0%,-5.5%,2.08µM*,-102.0%,65.8*,74.2*
N#Cc1nc(-c2cccc3ccccc23)oc1NCCN1CCCCC1,-0.7%,2.2%,?,·,18.8,32.3
COc1ccccc1CNS(=O)(=O)c1ccc2c(c1)CC(=O)N2C,-0.6%,9.3%,?,-10.5%,1.5,-3.4
Cc1ccc(N2C(=O)c3ccccc3NC2C(C)Cc2ccc3c(c2)OCO3)cc1 (configuration not stated),-8.4%,26.5%,?,?,18.1*,47.5*
CCOC(=O)CCCNC(=O)CCNC(=O)c1ccc(OC(C)C)cc1,4.4%,12.6%,-7.3%,·,16.5*,54.4*
COc1cc(/C=N/Nc2ccnc(=O)[nH]2)ccc1O,?,4.1%,-26.8%[0.00184 µM],?,32.1*,66.7
CC(C)CC(=O)NC(C)C(c1cccs1)N1CCOCC1 (configuration not stated),5.7%,-5.6%,-14.5%,-3.2%,1.9,-6.7
COc1ccc(-c2cn[nH]c2-c2ccc(OCc3ccc([N+](=O)[O-])cc3)cc2O)cc1,3.3%,12.9%,13.1µM*,?,2.1,-1.3
CC(=O)c1ccc(NC(=O)Nc2cccc(Cl)c2)cc1,-3.7%,-112.4%,·,?,36.7*,60.6*
SMILES,FBPA Giardia inh,NS1 function inh,Pf growth 48h,Pf growth 96h,Cycloheximide cs,Shiga toxin inh
CC1CCCN(S(=O)(=O)c2cccc(-c3cn4cccnc4n3)c2)C1 (configuration not stated),1.5%,-16.8%,-13.6%,?,-5.1,0.9
COc1cccc(CNC(=O)CCNC(=O)c2ccccc2OC)c1,·,0.4%,-2.1%,2.2%,0.9,-3.5
Cc1ccc(O)c(C(=O)c2cnc3onc(-c4ccc(F)cc4)c3c2)c1,1.5%,-0.4%,3.29µM*,2.33µM*,-1.0,16.2
Cc1cc(NC(=O)CSc2nnc(-c3cccc(F)c3)n2N)no1,·,·,16.7%,-7.0%,·,·
C[C@@H]1O[C@@H](O[C@H]2CC[C@@H](O[C@H]3[C@H](O)C[C@H](c4ccc5c(c4O)C(=O)C4=C(C5=O)[C@@]5(O)C(=O)C[C@](C)(O[C@H]6CC[C@H](O[C@H]7C=CC(=O)[C@H](C)O7)[C@H](C)O6)C[C@@]5(O)C=C4)O[C@@H]3C)O[C@H]2C)C=CC1=O,7.06µM*,·,·,·,-18.1,-20.7
COC(=O)c1c(-c2cccc3ccccc23)csc1NC(=O)Cc1ccc(OC)c(OC)c1,-7.3%,3.3%,·,2.62µM*,-2.5,-6.4
CN(Cc1ccccc1F)C(=O)CNC(=O)Cc1cccc2ccccc12,·,-13.7%,?,?,8.2,-4.5
O=C(NCCc1ccc(OC(F)F)cc1)C1CC(=O)N(c2ccc3c(c2)OCCO3)C1 (configuration not stated),·,·,-18.3%,13.1%,·,·

# Screening data as filed in PubChem.
